TDP1 cell noCPT: qHTS for Inhibitors of human tyrosyl-DNA phosphodiesterase 1 (TDP1): qHTS in cells in absence of CPT; hit rate 15% among 420,000; DT40 Tdp1-/- hTDP1 cells, no CPT, ATP luminescence, 48 h; Potency, µM (titrated, usually from 46.2 µM), for the others: at the highest dose activity change, negative = growth inhibition, actives largely listed as inhibitors; note: % is set by controls: 0 for no effect and ±100 for the full control effect; nearly all actives have a fitted effect of over 55% in size
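Chicken DT40 Tdp1-/- cells stably complemented with human TDP1 were seeded at 400 cells/well with DMSO in place of 20 nM camptothecin. After compound pinning, cells grew at least 48 hr at 37 °C; viability read by CellTiter-Glo luminescence.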
TGFb SMAD3 inh: TGF-b pathway inhibition | HepG2 CAGA-GFP TGF-b/SMAD3 reporter, GFP fluorescence, 18 h; TGF-beta stimulated, 500 pg/mL final | Potency, µM (top dose mostly 46.1 µM), inactives show at the top dose activity, negative = inhibition, usual class: inhibitors | hit rate 1.2% among 410,000 | AID 588855; note: % is set by controls: 0 for no effect and ±100 for the full control effect; nearly all actives have a fitted effect of over 65% in size
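Smad-responsive CAGA-GFP expression was quantified in HEPG2 cells exposed to compounds and 500 pg/mL final TGF-beta for 18 h at 37 degrees C; unstimulated wells defined full inhibition.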
DT40 TDP1 CPT: DT40-hTDP1 cell growth loss with CPT. hit rate 12% among 420,000. chicken DT40 Tdp1-/-;hTDP1 cells + 20 nM CPT, ATP luminescence, 48 h. AID 686979. Potency, µM (top dose mostly 46.2 µM), inactives show top-dose activity change, negative = growth inhibition, actives largely listed as inhibitors; note: % is set by controls: 0 for no effect and ±100 for the full control effect; nearly all actives have a fitted effect of over 55% in size
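Chicken DT40 Tdp1-/- cells stably complemented with human TDP1 were seeded at 400 cells/well in medium containing 20 nM camptothecin, exposed to pin-transferred compounds, and grown at 37 °C for at least 48 hr. Viability was read as ATP luminescence.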
S2 tox: viability counter-screen for ATXN expression inhibitors; S2 cells (HEK-293 line with an ATXN2-luciferase reporter) viability, CellTiter-Fluor protease fluorescence, 24 h; Potency, µM (titrated, usually from 56.7 µM), actives largely listed as cytotoxic; hit rate 0.49% among 400,000; AID 651635; note: nearly all actives have a fitted effect of over 40% in size
HepG2 viability: kills HepG2 cells in TGF-b inhibitor counter-screen; HepG2 CAGA-GFP viability, ATP luminescence, 18 h; Potency, µM (top dose mostly 46.1 µM), without a hit: top-dose activity change, negative = cytotoxicity, actives largely listed as cytotoxic; hit rate 0.76% among 410,000
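HepG2 CAGA-GFP cells (1000/well, DMEM with 1% FBS) received compound, then TGF-beta at 500 pg/mL final, and were incubated 18 hours at 37 degrees C. Viability was read by CellTiter-Glo luminescence. Media-only wells were set as complete cell-killing and DMSO as no toxicity.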
ATXN2 expr inh: ATXN2 expression inhibition; HEK-293 ATXN2-luciferase reporter, luminescence, 24 h; Potency, µM (doses to about 57 µM), for the others: at the top dose activity change, negative = inhibition, usual class: inhibitors; hit rate 0.72% among 360,000; AID 1745845; note: % is set by controls: 0 for no effect and ±100 for the full control effect; nearly all actives have a fitted effect of over 55% in size
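ATXN2-luciferase reporter cells (luciferase flanked by upstream and downstream ATXN2 gene portions) were treated 24 h at 37 °C with compounds at up to 57 uM. SteadyGlo luminescence gave expression; GF-AFC fluorescence gave viability.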
* marks the source's active call; other numbers are inactive results; i = inactive; ? = inconclusive; / = no result shown; [ ] = dose if it differs, or a comment. Most compounds without a hit are left out; they make up all but 17% or so of the library. Calls come from the whole dose curve; as a rule, active = well fitted curve in the direction sought with a large enough effect; inconclusive = small, poorly fitted or top-dose-only effect, or another doubt; inactive = no such curve, though single readings can be large; an effect the other way counts as inactive or inconclusive. Potency is the fitted concentration of half-maximal effect.

SMILES	TDP1 cell noCPT	TGFb SMAD3 inh	DT40 TDP1 CPT	S2 tox	HepG2 viability	ATXN2 expr inh
COc1ccc2[nH]c(=O)c(CN(Cc3ccc4c(c3)OCO4)C(C)=O)cc2c1	-7%	?	?	i	-4%	-2%
CC(=O)Nc1cc(-c2ccc(C(=O)N3CCOCC3)cc2)cn2c(-c3ccc(F)c(Cl)c3)cnc12	16µM*	-3%	23µM*	?	-17%	-28%
CCC1CN(CC(=O)NCc2n[nH]c3c2CCCCC3)Cc2cc(OC)ccc2O1 (stereo unspecified)	?	/	17%[9.04 µM]	i	/	/
CCCN1CCN(c2ncc3c(n2)CCN(Cc2ccc(OC)c(OC)c2OC)C3)CC1	18µM*	-13%	?	?	-2%	-5%
COc1ccc(C(=O)N(Cc2ccc(C(C)C)cc2)C2CCS(=O)(=O)C2)cc1 (stereo unspecified)	15µM*	27%	?	i	-3%	-1%
COc1cccc(-n2c(-c3ccccc3F)nc3c(cnn3-c3ccc(C)cc3)c2=O)c1	12µM*	?	16µM*	i	-1%	2%
NC(=O)[C@@H]1CCCN1C(=O)c1cc(NC(=O)c2ccccc2)cc2ncn(C3CCCC3)c12	-15%	/	-17%	i	/	/
CC1(C(=O)Nc2ccc(Cl)c(Cl)c2)CCN1C(=O)Cc1ccc(-c2ccccc2)cc1 (stereo unspecified)	18µM*	-28%	15µM*	i	-8%	-14%
CC(=O)c1ccc(OCCCC(=O)Nc2ccc(C)c(S(=O)(=O)N3CCCCC3)c2)cc1	?	?	?	?	10%	?
COc1ccc([C@H]2N[C@]3(CCCN(Cc4ccc(C)cc4)C3=O)[C@H]3C(=O)N(Cc4ccccc4)C(=O)[C@@H]23)cc1	16µM*	3%	?	i	-10%	0%
CCOC(=O)c1cc2c(=Cc3ccc(N(C)C)cc3)c3ccccc3n2[n+]1C	0.46µM*	?	0.58µM*	/	-39%	?
CC(C)c1ccccc1NC1=CC(=O)CC(C)(C)C1	-4%	-8%	2%	i	16%	6%
C/C(=N\Nc1nc2ccccc2[nH]1)c1ccc2c(c1)OCO2	26µM*	?	15µM*	i	-28%	?
CCC(=O)Nc1cc(-c2nn(C)c(=O)c3ccccc23)ccc1OC	-7%	38%	-5%	i	-1%	25%
CN(C(=O)CSCC(=O)Nc1ccc(Cl)cc1)C1CCCCC1	15µM*	-4%	?	i	-5%	-27%
Cn1c2ccccc2c(=O)c2cc(C#Cc3ccc(N)cc3)ccc21	?	?	?	?	-18%	6%
Cn1c(Cn2c(=O)sc3ccccc32)nnc1SCC(=O)NCc1ccccc1Cl	4%	-2%	13%	i	0%	-2%
COC(=O)c1c(NC(=O)/C=C/c2ccc(OC)c(OC)c2)sc2c1CCC2	9.2µM*	-3%	?	/	6%	/
O=C(NC1CCCc2c1cnn2-c1ccc(F)cc1F)c1ccccc1N1CCOCC1 (stereo unspecified)	23µM*	?	?	i	0%	-9%
C[C@H]1CCCCO[C@@H](CN(C)C(=O)NC2CCCCC2)[C@@H](C)CN([C@@H](C)CO)C(=O)c2cc(NC(=O)Cc3ccccc3)ccc2O1	18µM*	-8%	-9%	?	-26%	-34%
N#C/C(=C\c1ccncc1)c1nc2ccccc2[nH]1	?	2%	?	i	-25%	42%
COC(C(=O)Nc1ccnn1C1CCN(Cc2ccc(Cl)s2)CC1)c1ccccc1 (stereo unspecified)	?	-15%	?	i	-11%	-15%
Oc1cccc(/C=N/N=C/c2cccc(O)c2O)c1O	?	-13%	?	?	-21%	21%
N#Cc1cc2ccc(N3CCOCC3)cc2cc1C#N	12µM*	3%	7.3µM*	i	-16%	-23%
Cc1ccccc1-c1cc2nc(NCCN3CCNC3=O)n(C)c(=O)c2s1	?	-26%	?	i	-2%	-15%
SMILES	TDP1 cell noCPT	TGFb SMAD3 inh	DT40 TDP1 CPT	S2 tox	HepG2 viability	ATXN2 expr inh
C/C(=N\NC(=S)Nc1cccc(C)c1)c1ccco1	?	-21%	?	i	-16%	32%
Cc1cc(C)c(NC(=O)Cn2c(=O)n(CCCCC(=O)NCc3ccccc3Cl)c(=O)c3ccccc32)c(C)c1	?	-3%	?	i	2%	7%
O=C(NCc1nc2ccccc2[nH]1)C1=C[C@@H](C2CCCCC2)C[C@@H](OCc2ccc(CO)cc2)O1	?	?	?	?	-35%	?
CCc1ccc(Nc2c([N+](=O)[O-])c(=O)oc3ccccc23)cc1	7.3µM*	?	?	i	3%	-20%
CCN(C[C@H]1N[C@@](CC)(C(=O)OC)[C@H]2C(=O)N(Cc3ccccc3)C(=O)[C@@H]12)S(=O)(=O)c1ccc(C(C)(C)C)cc1	23µM*	28%	13µM*	i	-32%	-7%
Cc1ccc(CSc2ncc(Cl)c(C(=O)NCc3ccccc3)n2)cc1	?	1%	-28%	/	-1%	/
O=CN(Cc1nc2ccccc2[nH]1)c1ccc(C(=O)O)cc1	-3%	14%	8%	i	13%	1%
CCc1ccccc1NC(=O)C1CCN(c2nc3ccccc3[nH]2)CC1	-22%	12%	-21%	/	7%	/
CCOC(=O)c1c(NC(=O)/C=C/c2ccccc2)sc2c1CCCC2	-19%	2%	-1%	i	1%	1%
CCOC(=O)N1CCN(C(=O)CS(=O)(=O)c2cn(Cc3ccc(Cl)cc3)c3ccccc23)CC1	16µM*	-12%	23µM*	?	-12%	-11%
CSC1=NC(C)(C)C=C(/C=C/c2ccc(Cl)cc2)N1	16µM*	?	21µM*	?	-19%	?
COC(=O)C1=CN(c2cc(C)cc(C)c2)C=C(C(=O)OC)C1c1ccc(OC)c(O)c1	?	?	?	i	-9%	-2%
CC(NC(=O)c1cccnc1)c1nnc2n1CCN(Cc1ccc(F)cc1F)CC2 (stereo unspecified)	-18%	/	24%[9.04 µM]	i	/	/
CCNc1nc(NCC)n2c(SC(C(=O)Nc3cc(Cl)cc(Cl)c3)c3ccccc3)nnc2n1 (stereo unspecified)	16µM*	-3%	23µM*	/	-10%	25µM*
CCN(CC(=O)NCc1cccs1)C(=O)c1ccc(S(=O)(=O)Nc2ccccc2OC)cc1	-14%	-9%	-12%	i	-8%	-15%
